Compounds with a hit are over-represented: about 4% of the library has one in this group of screens.
GBA activity = modulators of human glucocerebrosidase; P04062; purified enzyme, resorufin glucoside fluorescence (screen aimed at inhibitors), 20 min; Potency, µM; actives 1.1% (n = 48,000); AID 360; in the data active means potency below about 15 µM; inconclusive means mostly about 16 µM to 33 µM;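 further: the screen sought inhibitors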
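Wild-type enzyme at 0.2 nM final in 50mM citric acid/KH2PO4, 10mM sodium taurocholate, 0.01% tween-20, pH 5.9, with resorufin beta-D-glucopyranoside at 30 uM final. Compounds titrated, 20 min at RT, red fluorescence read; AC50 from titration.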
HEK293 cAMP ctrl = parental HEK293 cAMP activation (counter-screen); parental HEK293 CNG cAMP sensor, membrane potential fluorescence; Potency, µM (top dose mostly 57.1 µM), without a hit: at the top dose activation, usual class: activators; actives 2.5% (n = 73,000); further: % of control where 0% means no effect; nearly all actives have a fitted effect of over 55% in size
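Counterscreen for endogenous-receptor signalling: CNG-channel HEK 293 cells report cAMP rise by membrane depolarization. After 60 min dye equilibration with 100 uM RO 20-1724, compounds incubated 30 min before bottom-read fluorescence at 590 nm.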
Caspase-1 inhib = allosteric or competitive inhibitors of human caspase-1; P29466; actives 0.03% (n = 75,000); Potency, µM (doses to about 57.5 µM), inactives show at the top dose activity change, negative = inhibition, hits mostly inhibitors; Caspase-1 enzyme, Ac-WEHD-AFC fluorogenic rate;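 further: plate controls were vehicle for no effect and no substrate for full effect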
Bst PK mod = pyruvate kinase (B. stearothermophilus) modulation; purified pyruvate kinase, luminescence ATP production; ribose 5-phosphate activator present at AC10; Potency, µM; actives 1.2% (n = 51,000); AID 361; in the data active means potency below about 11 µM; inconclusive means mostly about 12 µM to 25 µM;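 the screen sought inhibitors and activators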;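 further: scaled between full activation by ribose 5 phosphate and full inhibition by luteolin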
Caspase-7 inhib = blocks human caspase-7 allosterically or competitively | P55210 | recombinant caspase-7, Ac-DEVD-AFC fluorescence rate | Potency, µM (doses to about 57.5 µM), for inactives: at the highest dose activity change, negative = inhibition, hits mostly inhibitors | actives 0.02% (n = 75,000); active means well fitted inhibition curve with a large enough effect in the main read-out, with a control signal flat, not every such curve was filed as active; inconclusive means small, poorly fitted or top-dose-only effect, or a change in a side signal; further: % of control where 0% means no effect
TSHR ag = agonists of human thyroid stimulating hormone receptor; HEK293-CNG-TSHR cells (CNG channel as cAMP sensor), membrane potential dye, cAMP; actives 0.48% (n = 73,000); Potency, µM (highest dose often 57.1 µM), for the others: top-dose activation, usual class: activators; P16473; active means well fitted activation curve with a large enough effect in the main read-out, with a control signal flat, not every such curve was filed as active; inconclusive means small, poorly fitted or top-dose-only effect, or a change in a side signal; inactive means no such curve, though single readings can be large or run the other way; % of control where 0% means no effect;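 further: the control signal comes from parental cells without the receptor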
Target sequence (P16473 whole entry, looked up): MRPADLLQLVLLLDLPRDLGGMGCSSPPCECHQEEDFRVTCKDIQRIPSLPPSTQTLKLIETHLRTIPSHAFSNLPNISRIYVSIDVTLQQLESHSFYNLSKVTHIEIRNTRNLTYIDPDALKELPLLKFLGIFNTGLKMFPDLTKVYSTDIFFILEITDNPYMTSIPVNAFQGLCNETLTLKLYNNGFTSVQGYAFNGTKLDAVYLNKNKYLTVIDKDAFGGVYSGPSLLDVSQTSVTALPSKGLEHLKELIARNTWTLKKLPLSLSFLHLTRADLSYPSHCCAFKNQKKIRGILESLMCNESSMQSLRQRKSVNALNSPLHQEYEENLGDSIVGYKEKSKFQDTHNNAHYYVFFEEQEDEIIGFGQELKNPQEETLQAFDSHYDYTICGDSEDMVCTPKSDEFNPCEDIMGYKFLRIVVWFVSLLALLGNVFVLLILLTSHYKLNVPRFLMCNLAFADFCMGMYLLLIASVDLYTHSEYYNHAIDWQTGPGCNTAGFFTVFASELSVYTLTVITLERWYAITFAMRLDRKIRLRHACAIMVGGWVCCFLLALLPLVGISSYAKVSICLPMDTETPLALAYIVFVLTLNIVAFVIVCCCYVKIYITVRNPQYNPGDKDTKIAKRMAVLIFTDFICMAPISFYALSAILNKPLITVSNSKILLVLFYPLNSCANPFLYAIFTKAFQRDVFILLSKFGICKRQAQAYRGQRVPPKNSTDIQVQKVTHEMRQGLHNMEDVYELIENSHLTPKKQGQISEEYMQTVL
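HEK 293 cells stably expressing TSHR and a cAMP-gated CNG channel; parental CNG-only cells as counterscreen. Cells preloaded 60 min with membrane potential dye plus 100 uM RO 20-1724, then compound 30 min; fluorescence read at 590 nm.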
* hit, by the source's call; ? = inconclusive; / = no result shown; ! = not confirmed by another sample; [ ] = remark or other dose. Unless noted, the call rests on the fitted dose curve; in most records, active means well fitted curve in the direction sought with a large enough effect; inconclusive means small, poorly fitted or top-dose-only effect, or another doubt; inactive means no such curve, though single readings can be large; an effect the other way counts as inactive or inconclusive. Potency means the concentration at half of the fitted maximal effect.

SMILES	GBA activity	HEK293 cAMP ctrl	Caspase-1 inhib	Bst PK mod	Caspase-7 inhib	TSHR ag
C=C(C)[C@H]1[C@H]2OC(=O)[C@@H]1[C@]1(O)C[C@H]3O[C@]34C(=O)O[C@H]2[C@]14C	/	6%	/	/	/	-2%
CCOC(=O)c1c(C)n(Cc2ccco2)c2ccc(OC)cc12	/	25µM*	-4%	/	-5%	?
CN1CCc2cc3c(cc2C1C1OC(=O)c2c1ccc1c2OCO1)OCO3 (stereo not drawn)	/	/	-5%	/	-2%	/
COc1ccc(C2=NCC(=O)N(CC(=O)NCc3ccco3)c3sc4c(c32)CCCC4)cc1OC	>77	12%	-9%	>57	6%	/
CCNC(=O)[C@@H]1O[C@@H](n2cnc3c(N)ncnc32)[C@H](O)[C@H]1O	/	0.16µM*	1%	/	1%	?
CCCN1CCc2cccc3c2[C@@H]1Cc1ccc(O)c(O)c1-3	/	-2%	-2%	/	-2%	1%
Cc1ccc2c(c1)C1CN(C)CCC1N2S(=O)(=O)c1ccccc1 (stereo not drawn)	10*	9%	-3%	>57	-1%	7%
O=C(Nc1cccnc1)c1c(O)c2c(n(Cc3ccccc3)c1=O)CCCC2	>77	13µM*	0%	>57	1%	?
Cc1ccc2c(c1)C1CN(C)CCC1N2C(=O)c1ccc(Br)o1 (stereo not drawn)	>77	17%	-1%	>57	-2%	5%
Cc1cc(NC(=O)CSc2nc3c(c(=O)n2-c2ccc(Cl)cc2)SCC3)no1	14*	?	-1%	>57	-2%	?
C[C@H]1CC[C@]2(NC1)O[C@@H]1C[C@@H]3[C@@H]4CC=C5C[C@H](O)CC[C@@]5(C)[C@H]4CC[C@@]3(C)[C@H]1[C@@H]2C	/	-3%	/	/	/	2%
CCOC(=O)c1c(C)n(CCN2CCN(C)CC2)c2ccc(OC)cc12	?	7%	-3%	>57	1%	8%
CC1N(P(=O)(c2ccccc2)c2ccccc2)CC(O)(c2ccccc2)CC12CC2 (stereo not drawn)	/	16µM*	-1%	/	-8%	?
CCCC[C@@H]1C[C@H]1C(NP(=O)(c1ccccc1)c1ccccc1)c1ccc(Cl)cc1 (stereo partly drawn)	/	2.5µM*	/	/	/	?
CCN(CC)C(=O)N[C@@H]1C=C2c3cccc4[nH]cc(c34)C[C@@H]2N(C)C1	/	16µM*!	/	/	/	?
O=c1cccc2n1C[C@@H]1C[C@H]2CN2CCCC[C@H]12	/	-10%	/	/	/	-8%
CCCN1CC[C@@H]2c3cc(O)ccc3CC[C@H]21	/	?	1%	/	1%	?
C[C@@]12CC[C@H](O)C[C@@H]1CC[C@H]1[C@H]2C[C@@H](O)[C@]2(C)[C@@H](C3=CC(=O)OC3)CC[C@@]12O	/	20%	/	/	/	12%

High-throughput results: PubChem, National Center for Advancing Translational Sciences (NCATS)
